The source of these data is the supplement of paper PMC4840960.

Where a name gives a salt, the structure may show the parent alone. ± gives the standard deviation of the averaged measurements.

The test system of the first assay is E18 rat cortical neuron-glia co-culture. Description: fiber score / MBP score (myelination specific beyond OL differentiation) (ratio); higher = more myelination-specific MBP alignment. To be noted: 1 µM; treatment time: 8 days (DIV5-DIV13). The essentials:
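The measure is the ratio of fiber score to MBP score, where fiber score is continuous MBP fiber length per Olig2+ nucleus and MBP score is thresholded MBP area × intensity per Olig2+ nucleus. Primary E18 rat cortical co-cultures received library compounds at 1 or 5 µM in myelination medium from DIV5 to DIV13, then were fixed in 4 % paraformaldehyde and stained for MBP, Olig2 and DAPI before analysis of four 10X fields per well in duplicate wells.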
On to `CC[C@H]1OC(=O)[C@H](C)[C@@H](O[C@H]2C[C@@](C)(OC)[C@@H](O)[C@H](C)O2)[C@H](C)[C@@H](O[C@@H]2O[C@H](C)C[C@H](N(C)C)[C@H]2O)[C@](C)(O)C[C@@H](C)C(=O)[C@H](C)[C@@H](O)[C@]1(C)O` [Erythromycin], for which the “fiber score / MBP score” value came out at 0.767.

On to `O=c1c(-c2ccccc2)c1-c1ccccc1` [Diphenylcyclopropenone], for which the “fiber score / MBP score” value came out at 0.809.

With `CCCCc1nc(Cl)c(CO)n1Cc1ccc(-c2ccccc2-c2nnn[nH]2)cc1` [Losartan], the “fiber score / MBP score” value was found to be 0.8.

Take `CC1(C)O[C@@H]2C[C@H]3[C@@H]4CCC5=CC(=O)C=C[C@]5(C)[C@@]4(F)[C@@H](O)C[C@]3(C)[C@]2(C(=O)CO)O1` [Azmacort]: the “fiber score / MBP score” value worked out at 0.687.

Regarding `CCOC(=O)C1=C(COCCN)NC(C)=C(C(=O)OC)C1c1ccccc1Cl` (stereo unspecified) [Amlodipine], the “fiber score / MBP score” value was 0.613.

Take `CNCCC(Oc1ccc(C(F)(F)F)cc1)c1ccccc1` (stereo unspecified) [Fluoxetine hydrochloride]: the “fiber score / MBP score” value worked out at 0.807.

In the case of `CSc1ccc2c(c1)N(CCC1CCCCN1C)c1ccccc1S2` (stereo unspecified) [Thioridazine], the “fiber score / MBP score” value worked out at 0.479.

`CC#C[C@]1(O)CC[C@H]2[C@@H]3CCC4=CC(=O)CCC4=C3[C@@H](c3ccc(N(C)C)cc3)C[C@@]21C` [Mifepristone]: the “fiber score / MBP score” value is 0.755.

On to `CC(C)(C)NC(=O)[C@@H]1C[C@@H]2CCCC[C@@H]2CN1C[C@@H](O)[C@H](Cc1ccccc1)NC(=O)[C@H](CC(N)=O)NC(=O)c1ccc2ccccc2n1` [Saquinavir], for which the “fiber score / MBP score” value came to 0.889.

In the case of `Oc1c(Cl)cc(Cl)c2cccnc12` [Chloroxine], the “fiber score / MBP score” value was 2.26.

With `c1ccc(CC2=NCCN2)cc1` [Tolazoline], the “fiber score / MBP score” value was determined as 0.396.

For the molecule `C[C@@H]1CN(CCCn2c3ccccc3c3ccccc32)C[C@H](C)N1` [Rimcazole], the “fiber score / MBP score” value is 0.507.

`CN1CCN(CCCN2c3ccccc3Sc3ccc(C(F)(F)F)cc32)CC1` [Trifluoperazine]: the “fiber score / MBP score” value was found to be 0.177.

Take `Clc1ccc(COC(Cn2ccnc2)c2ccc(Cl)cc2Cl)c(Cl)c1` (stereo unspecified) [Miconazole]: the “fiber score / MBP score” value turned out to be 0.482.

On to `Nc1nc(O)c2ncn(CCC(CO)CO)c2n1` [Penciclovir], for which the “fiber score / MBP score” value was found to be 0.784.

In the case of `O=C1CCc2ccc(OCCCCN3CCN(c4cccc(Cl)c4Cl)CC3)cc2N1` [Aripiprazole], the “fiber score / MBP score” value turned out to be 0.301.

As for `CN(C/C=C/C#CC(C)(C)C)Cc1cccc2ccccc12` [Terbinafine], the “fiber score / MBP score” value is 0.788.

With `C=CCc1ccc(O)c(-c2ccc(O)c(CC=C)c2)c1` [Honokiol], the “fiber score / MBP score” value amounted to 0.744.

On to `C[C@@H]1C[C@H]2[C@@H]3CCC4=CC(=O)C=C[C@]4(C)[C@@]3(F)[C@@H](O)C[C@]2(C)[C@@]1(O)C(=O)CO` [Dexamethasone], for which the “fiber score / MBP score” value stood at 0.824.

`OCCN1CCN(CCCN2c3ccccc3Sc3ccc(C(F)(F)F)cc32)CC1` [Fluphenazine]: the “fiber score / MBP score” value was found to be 0.784.

Take `CS(=O)(=O)c1ccc(-c2cc(Br)sc2-c2ccc(F)cc2)cc1`: the “fiber score / MBP score” value worked out at 0.92.

As for `COC1=C(OC)C(=O)C(CCCCCCCCCCO)=C(C)C1=O` [Idebenone], the “fiber score / MBP score” value was determined as 0.848.

Consider `Clc1ccc(COC(Cn2ccnc2)c2ccc(Cl)cc2Cl)cc1` (stereo unspecified) [Econazole], for which the “fiber score / MBP score” value was 0.731.

As for `CN(CCCN1c2ccccc2CCc2ccccc21)CC(=O)c1ccc(Cl)cc1` [Lofepramine], the “fiber score / MBP score” value was 0.564.

Consider `NNCCc1ccccc1` [Phenelzine], for which the “fiber score / MBP score” value turned out to be 0.849 ± 0.21.

As for `CC(C)c1ccc2c(c1)c(SC(C)(C)C)c(CC(C)(C)C(=O)O)n2Cc1ccc(Cl)cc1`, the “fiber score / MBP score” value is 1.1.

As to `CCOC(=O)C1=C(C)NC(C)=C(C(=O)OCC)C1c1ccccc1/C=C/C(=O)OC(C)(C)C` [Lacidipine], the “fiber score / MBP score” value was 0.575.

As to `OCCN1CCN(CCCN2c3ccccc3Sc3ccc(Cl)cc32)CC1` [Perphenazine], the “fiber score / MBP score” value stood at 0.338.

As to `Cc1cccc(CN2CCN(C(c3ccccc3)c3ccc(Cl)cc3)CC2)c1` (stereo unspecified) [Meclizine], the “fiber score / MBP score” value stood at 0.439.

Consider `CCN(CC)CCOc1ccc(C(=C(Cl)c2ccccc2)c2ccccc2)cc1` [Clomiphene], for which the “fiber score / MBP score” value was 0.64.

For `CCc1c2c(nc3ccc(OC(=O)N4CCC(N5CCCCC5)CC4)cc13)-c1cc3c(c(=O)n1C2)COC(=O)[C@]3(O)CC` [Irinotecan], the “fiber score / MBP score” value stood at 2.03.

As for `CC(C)(O)c1ccccc1CC[C@@H](SCC1(CC(=O)O)CC1)c1cccc(/C=C/c2ccc3ccc(Cl)cc3n2)c1` [Montelukast], the “fiber score / MBP score” value came to 0.64.

With `O=c1c(O[C@@H]2O[C@H](CO)[C@H](O)[C@H](O)[C@H]2O)c(-c2ccc(O)c(O)c2)oc2cc(O)cc(O)c12` [Hyperoside], the “fiber score / MBP score” value was determined as 0.853.

For `CC=CC(=O)N(CC)c1ccccc1C` [Crotamiton], the “fiber score / MBP score” value amounted to 0.609.

The next assay has the same test system. The assay is described as follows: myelination (MBP fiber length per Olig2+ nucleus), % of 1 µM DAPT response (DMSO = 0) (% of DAPT); higher = more myelination, active = 50 or more. To be noted: 1 µM; treatment time: 8 days (DIV5-DIV13). The essentials: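 The myelination value was the continuous straight MBP fiber length per Olig2+ nucleus, scaled between 0.1 % DMSO (0) and a 1 µM positive control (100). It was measured in primary E18 rat cortical co-cultures treated with library compounds at 1 or 5 µM in myelination medium from DIV5 through DIV13. Cells were fixed in 4 % paraformaldehyde and stained for MBP, Olig2 and DAPI, and four 10X fields per well were imaged in duplicate wells.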
In the case of `CC[C@H]1OC(=O)[C@H](C)[C@@H](O[C@H]2C[C@@](C)(OC)[C@@H](O)[C@H](C)O2)[C@H](C)[C@@H](O[C@@H]2O[C@H](C)C[C@H](N(C)C)[C@H]2O)[C@](C)(O)C[C@@H](C)C(=O)[C@H](C)[C@@H](O)[C@]1(C)O` [Erythromycin], the myelination is -11.1 (inactive).

Take `O=c1c(-c2ccccc2)c1-c1ccccc1` [Diphenylcyclopropenone]: the myelination is -43.4 (inactive).

`CCCCc1nc(Cl)c(CO)n1Cc1ccc(-c2ccccc2-c2nnn[nH]2)cc1` [Losartan]: the myelination was -14.1 (inactive).

For `CC1(C)O[C@@H]2C[C@H]3[C@@H]4CCC5=CC(=O)C=C[C@]5(C)[C@@]4(F)[C@@H](O)C[C@]3(C)[C@]2(C(=O)CO)O1` [Azmacort], the myelination is -5.49 (inactive).

In the case of `CCOC(=O)C1=C(COCCN)NC(C)=C(C(=O)OC)C1c1ccccc1Cl` (stereo unspecified) [Amlodipine], the myelination is -4.57 (inactive).

As for `CNCCC(Oc1ccc(C(F)(F)F)cc1)c1ccccc1` (stereo unspecified) [Fluoxetine hydrochloride], the myelination is -1.16 (inactive).

As to `CSc1ccc2c(c1)N(CCC1CCCCN1C)c1ccccc1S2` (stereo unspecified) [Thioridazine], the myelination was -11.4 (inactive).

With `CC#C[C@]1(O)CC[C@H]2[C@@H]3CCC4=CC(=O)CCC4=C3[C@@H](c3ccc(N(C)C)cc3)C[C@@]21C` [Mifepristone], the myelination was -23 (inactive).

Turning to `CC(C)(C)NC(=O)[C@@H]1C[C@@H]2CCCC[C@@H]2CN1C[C@@H](O)[C@H](Cc1ccccc1)NC(=O)[C@H](CC(N)=O)NC(=O)c1ccc2ccccc2n1` [Saquinavir], the myelination is 3.19 (inactive).

As to `Oc1c(Cl)cc(Cl)c2cccnc12` [Chloroxine], the myelination was -4.18 (inactive).

`c1ccc(CC2=NCCN2)cc1` [Tolazoline]: the myelination is -13.6 (inactive).

Turning to `C[C@@H]1CN(CCCn2c3ccccc3c3ccccc32)C[C@H](C)N1` [Rimcazole], the myelination was -12.2 (inactive).

`CN1CCN(CCCN2c3ccccc3Sc3ccc(C(F)(F)F)cc32)CC1` [Trifluoperazine]: the myelination is -80.1 (inactive).

`Clc1ccc(COC(Cn2ccnc2)c2ccc(Cl)cc2Cl)c(Cl)c1` (stereo unspecified) [Miconazole]: the myelination is -12.3 (inactive).

Consider `Nc1nc(O)c2ncn(CCC(CO)CO)c2n1` [Penciclovir], for which the myelination was 3 (inactive).

Turning to `O=C1CCc2ccc(OCCCCN3CCN(c4cccc(Cl)c4Cl)CC3)cc2N1` [Aripiprazole], the myelination is -54.9 (inactive).

In the case of `CN(C/C=C/C#CC(C)(C)C)Cc1cccc2ccccc12` [Terbinafine], the myelination was -6.59 (inactive).

Take `C=CCc1ccc(O)c(-c2ccc(O)c(CC=C)c2)c1` [Honokiol]: the myelination is -2.87 (inactive).

As to `C[C@@H]1C[C@H]2[C@@H]3CCC4=CC(=O)C=C[C@]4(C)[C@@]3(F)[C@@H](O)C[C@]2(C)[C@@]1(O)C(=O)CO` [Dexamethasone], the myelination is -36.6 (inactive).

Consider `OCCN1CCN(CCCN2c3ccccc3Sc3ccc(C(F)(F)F)cc32)CC1` [Fluphenazine], for which the myelination is 3 (inactive).

Take `CS(=O)(=O)c1ccc(-c2cc(Br)sc2-c2ccc(F)cc2)cc1`: the myelination was 8.65 (inactive).

Turning to `COC1=C(OC)C(=O)C(CCCCCCCCCCO)=C(C)C1=O` [Idebenone], the myelination is -12.8 (inactive).

For the molecule `Clc1ccc(COC(Cn2ccnc2)c2ccc(Cl)cc2Cl)cc1` (stereo unspecified) [Econazole], the myelination is 0.139 (inactive).

Regarding `CN(CCCN1c2ccccc2CCc2ccccc21)CC(=O)c1ccc(Cl)cc1` [Lofepramine], the myelination was -18.3 (inactive).

For the molecule `CN1[C@@H]2CC[C@H]1C[C@@H](OC(c1ccccc1)c1ccccc1)C2` [Benzatropine], the myelination was < -84.9 (inactive).

On to `NNCCc1ccccc1` [Phenelzine], for which the myelination is -25.5 (inactive).

With `CC(C)c1ccc2c(c1)c(SC(C)(C)C)c(CC(C)(C)C(=O)O)n2Cc1ccc(Cl)cc1`, the myelination is -5.83 (inactive).

With `CCOC(=O)C1=C(C)NC(C)=C(C(=O)OCC)C1c1ccccc1/C=C/C(=O)OC(C)(C)C` [Lacidipine], the myelination is -18.6 (inactive).

Take `Cc1c2oc3c(C)ccc(C(=O)N[C@@H]4C(=O)N[C@H](C(C)C)C(=O)N5CCC[C@H]5C(=O)N(C)CC(=O)N(C)[C@@H](C(C)C)C(=O)O[C@@H]4C)c3nc-2c(C(=O)N[C@@H]2C(=O)N[C@H](C(C)C)C(=O)N3CCC[C@H]3C(=O)N(C)CC(=O)N(C)[C@@H](C(C)C)C(=O)O[C@@H]2C)c(N)c1=O` [Dactinomycin]: the myelination is < -33.5 (inactive).

Take `OCCN1CCN(CCCN2c3ccccc3Sc3ccc(Cl)cc32)CC1` [Perphenazine]: the myelination is -21.7 (inactive).

On to `Cc1cccc(CN2CCN(C(c3ccccc3)c3ccc(Cl)cc3)CC2)c1` (stereo unspecified) [Meclizine], for which the myelination is -29.8 (inactive).

For `CCN(CC)CCOc1ccc(C(=C(Cl)c2ccccc2)c2ccccc2)cc1` [Clomiphene], the myelination was -33.9 (inactive).

As to `CCc1c2c(nc3ccc(OC(=O)N4CCC(N5CCCCC5)CC4)cc13)-c1cc3c(c(=O)n1C2)COC(=O)[C@]3(O)CC` [Irinotecan], the myelination is 255 (active).

In the case of `CC(C)(O)c1ccccc1CC[C@@H](SCC1(CC(=O)O)CC1)c1cccc(/C=C/c2ccc3ccc(Cl)cc3n2)c1` [Montelukast], the myelination was -10.2 (inactive).

`O=c1c(O[C@@H]2O[C@H](CO)[C@H](O)[C@H](O)[C@H]2O)c(-c2ccc(O)c(O)c2)oc2cc(O)cc(O)c12` [Hyperoside]: the myelination was -69.1 (inactive).

With `COc1cccc2c1C(=O)c1c(O)c3c(c(O)c1C2=O)C[C@@](O)(C(=O)CO)C[C@@H]3O[C@H]1C[C@H](N)[C@H](O)[C@H](C)O1` [Adriamycin], the myelination is < -51.2 (inactive).

In the case of `CC=CC(=O)N(CC)c1ccccc1C` [Crotamiton], the myelination was -16.8 (inactive).
